Test in all cases: DAPPL (digital affinity profiling via proximity ligation, sequencing); 10 mM Tris-HCl pH 7.5, 50 mM NaCl, 1 mM DTT, 4% glycerol, room temperature, 30 min; GST-TFs on glutathione beads, 16-mer random dsDNA library, 0.1% formaldehyde crosslink after washing; high values mean tight binding
What all share (conditions): protein: recombinant; tags: N-terminal GST; dsDNA, one strand shown

Test [1] deals with T1, GABPA (Homo sapiens, UniProt Q06546 1-454).
T1 sequence: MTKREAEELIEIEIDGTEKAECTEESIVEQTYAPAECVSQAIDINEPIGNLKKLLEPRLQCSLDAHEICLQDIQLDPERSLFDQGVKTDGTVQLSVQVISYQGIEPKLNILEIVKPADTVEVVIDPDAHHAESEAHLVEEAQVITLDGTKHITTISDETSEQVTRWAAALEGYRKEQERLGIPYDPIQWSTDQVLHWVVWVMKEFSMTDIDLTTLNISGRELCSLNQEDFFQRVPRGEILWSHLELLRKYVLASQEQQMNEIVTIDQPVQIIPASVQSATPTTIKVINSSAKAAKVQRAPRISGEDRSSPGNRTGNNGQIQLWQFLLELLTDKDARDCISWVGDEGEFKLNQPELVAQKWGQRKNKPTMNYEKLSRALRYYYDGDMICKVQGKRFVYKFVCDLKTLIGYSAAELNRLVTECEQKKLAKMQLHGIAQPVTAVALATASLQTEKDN
In short, it runs like this: (§1)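 A tag-only sample was pooled with DNA-barcoded human transcription factors that had been expressed in yeast as GST fusions and captured on glutathione beads. The pools were incubated for 30 min at room temperature with 200 nmole of a random double-stranded 16-mer DNA library in Tris/NaCl/DTT/glycerol buffer, then washed, crosslinked with 0.1% formaldehyde, proximity-ligated (BsaI/T4 ligase, 1 h, 37 °C), PCR-amplified and sequenced on an Illumina NextSeq500. Binding signal is each hexamer's read frequency for a factor divided by its frequency for the tag-only sample.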

Test [2] has as its target T2, ERG (Homo sapiens, UniProt P11308 1-479).
T2 sequence: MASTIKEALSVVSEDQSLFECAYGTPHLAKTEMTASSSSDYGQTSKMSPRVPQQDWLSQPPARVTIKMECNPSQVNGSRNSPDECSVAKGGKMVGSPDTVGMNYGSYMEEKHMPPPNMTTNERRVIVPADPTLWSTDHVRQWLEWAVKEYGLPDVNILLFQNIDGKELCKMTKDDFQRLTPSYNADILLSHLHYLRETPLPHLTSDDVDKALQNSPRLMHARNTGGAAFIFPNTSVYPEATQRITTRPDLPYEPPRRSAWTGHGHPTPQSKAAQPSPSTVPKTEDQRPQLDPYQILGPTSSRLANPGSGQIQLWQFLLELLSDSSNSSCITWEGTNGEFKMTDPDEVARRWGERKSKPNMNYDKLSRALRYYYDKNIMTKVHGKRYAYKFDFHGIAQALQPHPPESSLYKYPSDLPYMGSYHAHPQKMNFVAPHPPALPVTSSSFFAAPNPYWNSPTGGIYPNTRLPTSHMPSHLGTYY
In short, it runs like this:
as §1

Test [3] addresses ELF1 (Homo sapiens, UniProt P32519 1-619). In short, it runs like this:
as §1

In test [4] the target is T3, EHF (Homo sapiens, UniProt Q9NZC4 1-300).
T3 sequence: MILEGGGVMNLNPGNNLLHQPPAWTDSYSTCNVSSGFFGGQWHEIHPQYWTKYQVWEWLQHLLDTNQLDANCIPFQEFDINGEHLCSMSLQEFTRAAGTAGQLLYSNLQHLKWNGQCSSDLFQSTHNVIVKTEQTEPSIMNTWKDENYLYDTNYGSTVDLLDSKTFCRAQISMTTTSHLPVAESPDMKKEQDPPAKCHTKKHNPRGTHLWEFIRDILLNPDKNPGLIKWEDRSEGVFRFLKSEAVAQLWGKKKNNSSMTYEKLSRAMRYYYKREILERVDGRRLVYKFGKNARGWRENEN
In short, it runs like this:
as §1

Test [5] concerns the target T4, SPIC (Homo sapiens, UniProt Q8N5J4 1-248).
T4 sequence: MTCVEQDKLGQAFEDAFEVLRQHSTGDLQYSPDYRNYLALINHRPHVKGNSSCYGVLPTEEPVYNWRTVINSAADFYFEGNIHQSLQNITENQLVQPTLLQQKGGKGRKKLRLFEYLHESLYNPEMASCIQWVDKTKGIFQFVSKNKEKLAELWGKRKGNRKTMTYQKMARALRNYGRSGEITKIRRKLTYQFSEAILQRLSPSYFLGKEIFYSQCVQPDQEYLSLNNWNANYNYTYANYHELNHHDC
In a few lines: as §1

Test [6] deals with ETV1 (Homo sapiens, UniProt P50549 1-477). In a few lines:
as §1

The target in test [7] is T5, ERF (Homo sapiens, UniProt P50548 1-548).
T5 sequence: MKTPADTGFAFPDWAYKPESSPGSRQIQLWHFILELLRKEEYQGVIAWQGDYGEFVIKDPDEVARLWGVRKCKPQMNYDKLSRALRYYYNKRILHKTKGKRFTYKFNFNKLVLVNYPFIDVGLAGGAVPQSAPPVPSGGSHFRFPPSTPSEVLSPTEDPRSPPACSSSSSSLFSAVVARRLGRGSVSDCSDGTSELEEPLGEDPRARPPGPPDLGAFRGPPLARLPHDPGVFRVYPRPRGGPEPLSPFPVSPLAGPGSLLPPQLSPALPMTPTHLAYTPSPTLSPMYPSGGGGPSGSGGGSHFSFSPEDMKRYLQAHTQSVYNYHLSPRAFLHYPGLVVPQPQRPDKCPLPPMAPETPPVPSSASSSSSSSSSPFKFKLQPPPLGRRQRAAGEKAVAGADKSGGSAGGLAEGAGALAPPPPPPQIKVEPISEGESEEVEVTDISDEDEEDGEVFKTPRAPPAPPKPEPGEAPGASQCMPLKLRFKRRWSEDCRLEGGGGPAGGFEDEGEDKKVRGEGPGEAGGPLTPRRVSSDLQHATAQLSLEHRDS
In a few lines: as §1

Test [8] concerns the target T6, ETV3L (Homo sapiens, UniProt Q6ZN32 1-361).
T6 sequence: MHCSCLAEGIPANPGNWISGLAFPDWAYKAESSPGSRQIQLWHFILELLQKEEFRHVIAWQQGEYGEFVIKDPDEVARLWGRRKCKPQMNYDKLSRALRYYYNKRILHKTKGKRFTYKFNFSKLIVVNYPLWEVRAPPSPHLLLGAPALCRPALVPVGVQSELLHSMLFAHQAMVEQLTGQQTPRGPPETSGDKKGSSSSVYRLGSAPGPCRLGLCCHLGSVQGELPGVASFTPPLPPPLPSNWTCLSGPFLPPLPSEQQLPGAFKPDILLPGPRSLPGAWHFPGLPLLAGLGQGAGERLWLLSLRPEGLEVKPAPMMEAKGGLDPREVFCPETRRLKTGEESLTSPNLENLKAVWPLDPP
In short, it runs like this:
as §1

The target of test [9] is T7, ETS2 (Homo sapiens, UniProt P15036 1-469).
T7 sequence: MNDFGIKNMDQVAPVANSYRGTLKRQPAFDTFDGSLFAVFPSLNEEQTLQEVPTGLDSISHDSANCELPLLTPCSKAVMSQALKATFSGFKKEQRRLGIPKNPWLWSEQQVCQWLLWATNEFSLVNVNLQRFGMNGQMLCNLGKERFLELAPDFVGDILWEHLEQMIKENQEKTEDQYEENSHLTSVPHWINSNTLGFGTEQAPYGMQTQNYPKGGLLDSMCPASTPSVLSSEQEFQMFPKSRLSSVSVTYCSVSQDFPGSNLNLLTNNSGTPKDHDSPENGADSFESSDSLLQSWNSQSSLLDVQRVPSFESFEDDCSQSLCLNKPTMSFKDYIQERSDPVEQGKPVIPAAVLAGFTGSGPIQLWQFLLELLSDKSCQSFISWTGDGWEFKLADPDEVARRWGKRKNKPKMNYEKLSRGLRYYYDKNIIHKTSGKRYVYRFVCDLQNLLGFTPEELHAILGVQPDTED
In short, it runs like this:
as §1

Test [10] deals with T8, ETV7 (Homo sapiens, UniProt Q9Y603 1-341).
T8 sequence: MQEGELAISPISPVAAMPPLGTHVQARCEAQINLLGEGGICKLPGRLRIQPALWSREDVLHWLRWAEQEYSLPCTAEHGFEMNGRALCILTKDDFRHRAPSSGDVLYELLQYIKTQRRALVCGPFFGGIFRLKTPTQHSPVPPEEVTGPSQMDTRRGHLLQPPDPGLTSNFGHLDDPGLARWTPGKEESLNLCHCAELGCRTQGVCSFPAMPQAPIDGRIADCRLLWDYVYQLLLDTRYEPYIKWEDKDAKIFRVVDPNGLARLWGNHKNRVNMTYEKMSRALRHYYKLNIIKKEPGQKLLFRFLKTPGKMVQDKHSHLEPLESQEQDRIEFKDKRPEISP
In a few lines: as §1

Chain of ETV1 (P50549 whole entry): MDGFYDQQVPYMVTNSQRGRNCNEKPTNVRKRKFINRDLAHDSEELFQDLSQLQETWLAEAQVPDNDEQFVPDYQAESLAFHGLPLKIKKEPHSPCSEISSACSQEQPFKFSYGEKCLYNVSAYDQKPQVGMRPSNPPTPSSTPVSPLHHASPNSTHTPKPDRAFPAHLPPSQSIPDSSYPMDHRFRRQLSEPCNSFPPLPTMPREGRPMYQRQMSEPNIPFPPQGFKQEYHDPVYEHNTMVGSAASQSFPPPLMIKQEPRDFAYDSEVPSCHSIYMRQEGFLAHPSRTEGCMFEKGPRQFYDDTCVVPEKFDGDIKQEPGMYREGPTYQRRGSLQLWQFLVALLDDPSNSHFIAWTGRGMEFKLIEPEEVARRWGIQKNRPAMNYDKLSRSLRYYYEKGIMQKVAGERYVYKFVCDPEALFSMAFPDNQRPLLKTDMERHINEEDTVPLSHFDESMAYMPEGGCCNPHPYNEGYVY
Chain of ELF1 (P32519 whole entry): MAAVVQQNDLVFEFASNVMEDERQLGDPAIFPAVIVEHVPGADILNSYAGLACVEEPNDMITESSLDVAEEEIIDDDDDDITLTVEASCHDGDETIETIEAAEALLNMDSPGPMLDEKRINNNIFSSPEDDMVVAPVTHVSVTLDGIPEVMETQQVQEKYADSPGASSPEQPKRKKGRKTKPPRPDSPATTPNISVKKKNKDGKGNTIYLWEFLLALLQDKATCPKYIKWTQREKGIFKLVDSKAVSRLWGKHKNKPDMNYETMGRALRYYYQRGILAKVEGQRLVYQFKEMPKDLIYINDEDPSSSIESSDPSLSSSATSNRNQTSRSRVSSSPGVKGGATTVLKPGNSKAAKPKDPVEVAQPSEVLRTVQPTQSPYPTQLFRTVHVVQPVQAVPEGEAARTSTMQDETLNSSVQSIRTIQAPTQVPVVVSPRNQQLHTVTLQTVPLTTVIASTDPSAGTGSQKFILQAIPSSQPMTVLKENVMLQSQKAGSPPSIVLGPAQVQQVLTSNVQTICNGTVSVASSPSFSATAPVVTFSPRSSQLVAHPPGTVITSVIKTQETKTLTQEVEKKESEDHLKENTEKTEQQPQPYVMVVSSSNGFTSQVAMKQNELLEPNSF

With TAGACT, the binding signal in test [1] is 1.02 fold enrichment (6-mer frequency, TF over GST control); in test [2], 1.05 fold enrichment (6-mer frequency, TF over GST control); in test [3], 1.09 fold enrichment (6-mer frequency, TF over GST control); in test [4], 1.04 fold enrichment (6-mer frequency, TF over GST control); in [5], 1.03 fold enrichment (6-mer frequency, TF over GST control); in [6], 1.02 fold enrichment (6-mer frequency, TF over GST control). Moreover, the binding signal in test [7] is 1.07 fold enrichment (6-mer frequency, TF over GST control); in test [8] it was 1 fold enrichment (6-mer frequency, TF over GST control); in [9], 1.02 fold enrichment (6-mer frequency, TF over GST control); in test [10] it was 1.05 fold enrichment (6-mer frequency, TF over GST control).

These data come from article PMC7862700, “An all-to-all approach to the identification of sequence-specific readers for epigenetic DNA modifications on cytosine”.
